Results: PubChem BioAssay (NCI)
About 83,000 compounds went through this panel and 20% of them were active in at least one assay; those are over-represented in the sample as a whole.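 Values shown are percent growth following 48 h exposure of cells in 96-well plates to a single concentration of compound; below 10 was considered active.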 Activity calls are given as the source filed them.

System: COLO 205 colon
Assay: NCI-60 one-dose screen, 48 h (100 = growth as untreated, 0 = no growth, -100 = all killed)
Details: 10 µM
Description: Cells are grown in 96 well plates and exposed to the test compound for 48 hours. Compounds are tested at a single concentration, which is 10^-5 M for most compounds. The reported endpoint is percent growth (GI% or GIPRCNT), where numbers from 0 - 100% represent growth inhibition, and numbers from -100% - 0 represent cell death. For example, a value of 40 represents 60% growth inhibition. A value of 0 means no net growth occurred over the course of the experiment. A value of -40 indicates 40% of cells at the beginning of the experiment died by the end of the experiment. A value of -100 means all cells are dead at the end of the experiment.
NCI-60 Human Tumor Cell Lines Screen was performed using the standard one-dose NCI protocol, which is described in more detail at https://dtp.cancer.gov/discovery_development/nci-60/default.htm.
Compounds with GIPRCNT values below 10 were considered active. Activity score was based on GIPRCNT using the following formula: […]
Score is 0 for GIPRCNT values of 100 or above, 50 for GIPRCNT values of 0, and 100 for GIPRCNT values of -100.

SMILES	growth
O=C(N/N=C\c1cc(Cl)ccc1O)c1ccncc1	23.7% (inactive)
CC(C)C[C@H](NC(=O)Cn1ccc2ccccc2c1=O)B(O)O	62.2% (inactive)
O=C(NNC(=O)c1ccncc1)Nc1ccc([N+](=O)[O-])cc1	112% (inactive)
COc1ccc(-c2[nH]ncc2/C=C/c2cc(C(F)(F)F)[nH]c(=O)n2)cc1	113% (inactive)
COc1cccc(-c2nnc(COc3ccc(-c4nc5ccccc5[nH]4)cc3OC)o2)c1	85.4% (inactive)
Cn1c([N+](=O)[O-])cnc1C=C1C(=O)c2ccccc2C1=O	42.3% (inactive)
CCN1CCN(c2nc(NNC(=O)c3cccc(OC)c3)nc(N3CCN(C(c4ccccc4)c4ccccc4)CC3)n2)CC1	-31.6% (active)
CC(=O)c1c(O)cc2c3c1OC(C)(C)C1CCC(C)(CC31)O2 (stereo not given)	92.3% (inactive)
CCc1ccc(-c2nnc(COc3ccc(-c4nc5ccccc5[nH]4)cc3OC)o2)cc1	64.4% (inactive)
CCn1nc(-c2ccc(C(=O)OC)cc2)nc2c(=O)n(C)c(=O)nc1-2	87.2% (inactive)
Cc1cc(C)c(C(=O)OC(C)CNC2CCCCC2)c(C)c1 (stereo not given)	96.8% (inactive)
COc1ccc(-c2nsc3c2NC(=O)CC3c2ccc(Cl)cc2)cc1 (stereo not given)	93.8% (inactive)
COc1ccc(-c2nnc(SC/C(=N\O)c3ccccc3)o2)cc1	110% (inactive)
N#CN1CC[C@H](C(=O)Nc2ncc(-c3ccccc3)s2)C1	-63.3% (active)
Cc1ccc(S(=O)(=O)N2CCc3ccccc3CC2)cc1	81% (inactive)
CNC(=O)c1cc(Oc2ccc(NC(=O)Nc3ccc(Cl)c(C(C)(C)C)c3)c(F)c2)ccn1	19.6% (inactive)
O=C(Nc1cccc(Cl)c1)Nc1cc2ncncc2cc1OCc1cccc(F)c1	-69.6% (active)
CC(CNC(Cc1ccccc1)c1ccccc1)NC(Cc1ccccc1)c1ccccc1 (stereo not given)	9.3% (active)
CC1(C)CC(=O)c2c(nc3ccc(Cl)cc3c2-c2ccccc2)C1	94.5% (inactive)
Cc1ccc2oc(=O)cc(/C(=C3/C=CC=N3)c3ccc[nH]3)c2c1	-53.6% (active)

SMILES	growth
COC1OC2COC(c3ccccc3)OC2C(=O)C1NC(=O)c1ccccc1 (stereo not given)	97.2% (inactive)
COc1ccc(C2=Cc3ccc(OC(C)=O)cc3OC2)cc1	110% (inactive)
COc1ccc(-c2nsc3c2NC(=O)CC3c2cccc(Cl)c2)cc1 (stereo not given)	-40.6% (active)
Cc1ccc(S(=O)(=O)Oc2ccccc2-c2ccccc2)cc1	8.93% (active)
COc1cc(C2C(C#N)=C(c3c[nH]c4ccccc34)Nc3nc(N)[nH]c(=O)c32)cc(OC)c1OC (stereo not given)	65% (inactive)
COc1ccc(C2=NNC(c3sc(Cl)nc3Cl)C2)cc1 (stereo not given)	63.1% (inactive)
CC(Oc1ccc(Cl)cc1)c1ccccc1 (stereo not given)	105% (inactive)
COc1ccc(-c2cc(/C=C3\C(=O)Nc4cc(Cl)ccc43)[nH]n2)cc1OC	79.4% (inactive)
COc1cc(-c2cc(/C=C/C(C)=O)[nH]n2)cc(OC)c1OC	93.4% (inactive)
CC(=O)Nc1nc(C)c(C(=O)NNC=O)s1	128% (inactive)
O=C1CC[C@@H](C(=O)N[C@H]2CSSC[C@@H](C(=O)NCCc3ccccc3)NC(=O)[C@H](Cc3ccccc3)NC(=O)[C@@H]3CCCN3C(=O)[C@@H]3CCCN3C2=O)N1	119% (inactive)
CCCCCCCCCCSC(=N)N (tested in a mixture with another compound)	-59.2% (active)
COc1cccc(-c2nnc(COc3ccc(-c4nc5ccc(C)cc5[nH]4)cc3OC)o2)c1	72.6% (inactive)
O=S(=O)(NC1c2ccccc2Oc2ccccc21)c1cc(Cl)ccc1Cl	98.9% (inactive)
Cc1ccc(C)c2c1sc1nc3n[nH]c(N)c3c(=N)n12	112% (inactive)
O=C(c1ccccc1)C(Sc1ccccc1)c1ccccc1 (stereo not given)	108% (inactive)
COC(=O)[C@]12CC[C@@H](C)[C@H](C)[C@@H]1C1=CC[C@@H]3[C@@]4(C)C/C(=N\O)[C@H](O)[C@@]5(C)COC(=C45)C[C@@]3(C)[C@]1(C)CC2	-91.9% (active)
O=[N+]([O-])C1CC2C=CC1C2 (stereo not given)	115% (inactive)
N#Cc1ccc(-n2cnc(NC(=O)[C@H]3CCN(C#N)C3)c2)cc1	-55.3% (active)
O=C(Cn1ccc(=O)[nH]c1=O)c1ccc([N+](=O)[O-])o1	71.5% (inactive)
